# Test results from PubChem BioAssay (NCI).
# About 79,000 compounds went through this panel and 15% of them were active in at least one assay; those are over-represented in the sample as a whole. Unmarked numbers belong to inactive results. Calls of active or inactive are those of the source. No stated cut-off is given here; in the data, active means growth inhibition above about 70%; inactive means the rest. Where a SMILES comes first, the peptide text is derived from it. [ ]: non-standard residue; d: D form. The star is where a group is joined. ξ: configuration not given here. ξD = NC(CC(=O)O)C(=O)O; Boc = CC(C)(C)OC(=O)*; Aib = CC(C)(N)C(=O)O; OtBu = CC(C)(C)O*
# Experiments:
# [1] = NCI Yeast Anticancer Drug Screen. Data for the rad50 strain (AID 155);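 further: 0% = growth of vehicle-only cultures of the same strain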; settings: S. cerevisiae rad50 strain growth inhibition; at 50.0 µM; stronger effect = higher value
# Method in brief: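 Inhibition values express reduced yeast growth in compound-treated cultures relative to vehicle-treated controls.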
# [2] = NCI Yeast Anticancer Drug Screen. Data for the mec2-1 strain (AID 157); settings: S. cerevisiae mec2-1 strain, at 50.0 µM, stronger effect = higher value
# Method in brief: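 Using mec2-1 yeast: add compound, measure growth, express inhibition versus vehicle-treated cultures.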
# [3] = NCI Yeast Anticancer Drug Screen. Data for the sgs1 mgt1 strain (AID 161);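 further: 0% = growth of cultures given vehicle only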; settings: S. cerevisiae sgs1 mgt1 strain, at 50.0 µM, stronger effect = higher value
# Method in brief: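 Percent growth inhibition was derived by comparing compound-exposed mutant yeast with vehicle-exposed cultures. The strain carries alterations in DNA damage repair.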
# [4] = NCI Yeast Anticancer Drug Screen. Data for the cln2 rad14 strain (AID 165);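 further: 0% = growth equal to vehicle treated cultures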; settings: S. cerevisiae cln2 rad14 strain, at 50.0 µM, stronger effect = higher value
# Method in brief: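 Yeast strain cln2 rad14, bearing defects in cell cycle control and DNA repair, serves as the test system; values reflect growth inhibition compared with vehicle.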
# [5] = NCI Yeast Anticancer Drug Screen. Data for the bub3 strain (AID 167); settings: S. cerevisiae bub3 mutant strain, at 50.0 µM, stronger effect = higher value
# Method in brief: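 Steps: expose the mutant yeast strain to compound; grow alongside vehicle-treated cultures; measure growth; express inhibition against the vehicle cultures.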
# [6] = NCI Yeast Anticancer Drug Screen. Data for the mlh1 rad18 strain (AID 175); settings: S. cerevisiae mlh1 rad18 strain growth inhibition; at 50.0 µM; stronger effect = higher value
# Method in brief: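 Steps: expose repair-defective yeast to compound; measure growth; express inhibition against vehicle-treated controls.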
SMILES,growth inhibition [1],growth inhibition [2],growth inhibition [3],growth inhibition [4],growth inhibition [5],growth inhibition [6]
COC(=O)/C(=N/NC(N)=O)C(C(=O)OC)C(=O)C(=O)Nc1ccc(Cl)cc1 (stereo unspecified),1.4%,-21.8%,-16.9%,13.8%,-14.4%,-34.5%
COC(=O)C(C)(C)NC(=O)C(C)(C)NC(=O)C(CC(=O)OC(C)(C)C)NC(=O)OC(C)(C)C (stereo unspecified) (Boc-[ξD](OtBu)-[Aib]-[Aib]-OMe),-29.3%,-16.1%,-21.1%,-7.4%,-18.4%,-28.7%
CSCCC(C(=O)O)N(C)C (stereo unspecified),-4.3%,-21.3%,-17.3%,-2.9%,-19.6%,-18%
CCOC(=O)/C(=N/O)c1ccccn1,0.4%,-8.65%,-4.35%,16.2%,-5.35%,-3.8%
CCCCCCCCCCCCCCCC/C=C\CCCCCCCCCCCCCCCCC,-7.8%,-18.1%,-0.85%,17.3%,2.25%,-13.1%
Cc1cc2nc(CC(C(F)(F)F)C(F)(F)F)oc2cc1C,-21%,-13.4%,-13.2%,-4.85%,-14.4%,34.9%
O=C(O)CCc1ccc(NC(=O)CCl)cc1,4.05%,14.6%,17.3%,8.35%,5.45%,14.7%
Cc1cccc(N2CCC(O)C2)c1 (stereo unspecified),-5.3%,7.25%,-0.1%,9.35%,-6.9%,-21.1%
CC(=O)OC(C)(C#N)C(C)(C#N)OC(C)=O (stereo unspecified),-13.3%,-6.4%,-1.1%,-37.1%,-8.75%,-20.3%
COC(=O)c1cc(Cl)ccc1OCC(=O)NCc1ccc(Cl)cc1,9.1%,-3.3%,11.8%,-5.85%,-26.1%,12.1%
CC1OC1P(=O)(O)O (stereo unspecified),16.6%,-5.9%,-4.55%,1.7%,-3.3%,-6.55%
Clc1ccccc1NCSC1=NCCS1,5.95%,-15.8%,3.9%,-19.6%,-3.85%,20.8%
CCC1(CN(C)C)CC/C(=C\c2ccc(OC)c(OC)c2)C1=O (stereo unspecified),13.2%,0%,-1.25%,15.9%,7.8%,25.2%
O=[N+]([O-])c1cccc(S(=O)(=O)O)c1 (tested in a mixture with another compound),15.3%,-3.65%,-0.1%,-33.6%,-2.2%,-4.95%
O=C(NC(c1ccccc1)C(O)C(=O)OCc1ccc2c(c1)C(=O)c1ccccc1C2=O)c1ccccc1 (stereo unspecified),10.9%,15.4%,-23.3%,-0.15%,-8.9%,20.6%
NCCCC(=O)NCCCC(=O)O,19.9%,-5.75%,-2.25%,-15.9%,-6.75%,2%
O=CC(NC(=O)C(O)C(O)C(O)C(O)CO)C(O)C(O)C(O)CO (stereo unspecified),-13.2%,6.8%,-1.45%,-40%,-0.95%,1.15%
O=c1[nH]c2cc(Cl)ccc2nc1/C=C(\O)c1cccc2ccccc12,40.9%,15.2%,28.6%,17%,15.1%,35%
CCc1ccccc1OCC1CO1 (stereo unspecified),10.9%,3.5%,11.2%,2.2%,-11.9%,18.2%
CCOc1ccc2nc(NC(=O)C(=O)C3C(=O)C(CC4C(=O)c5ccccc5C4=O)C(=O)CC3(C)C)sc2c1 (stereo unspecified),31.4%,-1.1%,14.3%,-29.8%,-29.4%,8.9%
O=C(O)c1ccc(-c2ccc(C(=O)O)cc2I)c(I)c1,25.2%,2.2%,6.25%,-5.25%,0.15%,10%

SMILES,growth inhibition [1],growth inhibition [2],growth inhibition [3],growth inhibition [4],growth inhibition [5],growth inhibition [6]
NC(=O)C(=CNC(=S)Nc1ccc(S(N)(=O)=O)cc1)C(N)=O,-10.1%,-31.1%,-16.4%,2.9%,-10.4%,0.5%
C(=C\c1nc2ccccc2nc1/C=C/c1ccccc1)/c1ccccc1,-25.9%,-9.4%,-13.8%,-12.3%,2.7%,9.45%
CC(=O)CC(=O)NC(C)c1ccccc1 (stereo unspecified),-4.05%,-12.8%,-4.65%,-18.5%,-7.3%,3.2%
C/C=C/c1ccc(O)c(OC)c1,13.1%,-11.6%,4.85%,-5.95%,-3.25%,-9.3%
CC1(C)C(=O)N2c3ccccc3C3(CC(N4C(=O)c5ccccc5C4=O)C(=O)O3)C2N1C(=O)OCc1ccccc1 (stereo unspecified),26.1%,13.8%,9.35%,15.2%,14.1%,-13.1%
C=CC[n+]1cccc(Oc2ccc([N+](=O)[O-])cc2[N+](=O)[O-])c1,73.7% (active),12.4%,63.5%,31.3%,18.1%,54.7%
CCCCCCC(=O)/C=C/c1cccc(OCc2cccc(Cl)c2)c1,24.4%,16.8%,19.1%,16.8%,1.55%,4.65%
COc1cccc(NC(=O)Nc2ccccc2Cl)c1,-13.2%,8.1%,-3.25%,-19.2%,-1.3%,-32.6%
NC(=S)n1nc(-c2ccccc2)c(N=Nc2ccc(Br)cc2)c1-c1ccccc1,38.6%,3.8%,21.7%,15.4%,14.2%,12.4%
CCOc1ccccc1NC(=O)c1c(Br)c(Br)c(Br)c(Br)c1C(=O)O,5.6%,-16.8%,-1.8%,-4.15%,6.05%,-17.6%
COc1ccc2c(c1C)OC(C)C2=O (stereo unspecified),9.65%,5.05%,-3.9%,-21.1%,-15.9%,0.7%
NC1CCCCC1NCCNC1CCCCC1N (stereo unspecified),-3.15%,9.35%,16.4%,-12.9%,42.4%,10.8%
C1=Cc2ccccc2Nc2ccccc21,-1.9%,-7.35%,-10.8%,1.65%,-11.9%,-23.5%
Cc1cccc(N=C2NC(=O)C(CC(=O)Nc3ccccc3Cl)S2)c1 (stereo unspecified),-16.8%,-35.8%,12.8%,7.45%,0.95%,-1.55%
C#CCNC(=O)NCCCC(NC(C)=O)C(=O)NCc1ccccc1 (stereo unspecified),41%,-12.2%,-4.65%,32.1%,-5.75%,-8.15%
c1cc2c3c(cc4c(c3c1)CCCC4)CC2,-6.95%,-20.9%,-12.9%,-23.6%,5.45%,-4.75%
CCN(CC)C(=O)C(C(=O)OC)c1ccccc1 (stereo unspecified),-4.6%,-9.75%,7.8%,-27.6%,10%,7.1%
Cc1ccc(S(=O)(=O)N/N=C2/C(=N/NS(=O)(=O)c3ccc(C)cc3)c3cccc4cccc2c34)cc1,50%,11.4%,36.7%,8.3%,14.8%,11.3%
CC(=O)Nc1cc2c(cc1Br)-c1ccc(Br)cc1C2,32.4%,8.4%,11.8%,15.6%,-2.45%,14.4%
CN1N(c2ccccc2)C(=O)C2=NC=C(C(=O)c3ccccc3)C(=N)C21C (stereo unspecified),6.2%,-1.6%,22.1%,19.9%,7.7%,16.8%
